# Laboratory results taken from PubChem BioAssay AID1469 (National Center for Advancing Translational Sciences (NCATS), 2008).
# Screen size: about 280,000 compounds; about 180 (0.064%) were called active. The full list was thinned out, with actives kept by preference. Values without a mark were called inactive. Calls come from the whole dose curve; as a rule, active = well fitted inhibition curve with a large enough effect; inconclusive = small, poorly fitted or top-dose-only effect, or effect the other way; inactive = flat fitted curve, though single readings scatter.
# Target: Thyroid hormone receptor beta (Homo sapiens) (UniProt P10828)
# Assay: qHTS for Inhibitors of the Interaction of Thyroid Hormone Receptor and Steroid Receptor Coregulator 2; note: nearly all actives have a fitted effect of over 50% in size
# Conditions: TRbeta-SRC2 peptide binding, fluorescence polarization, receptor liganded with 1 µM T3; series mostly up to 106 µM; activity change, negative = inhibition: at the top concentration
# Description: NIH Molecular Libraries Probe Production Network [MLPCN]
# NIH Chemical Genomics Center [NCGC]
# Assay Provider: R. Kip Guy, St. Jude Children's Research Hospital
# Thyroid receptor (TR) regulates many homeostatic processes including basal metabolism, cardiovascular function, body weight, and lipid trafficking. TR modulators are potential therapeutics for obesity and hyperlipidemias but current thyroid analogs have undesirable side effects, particularly cardiac stimulation. To identify inhibitors that specifically prevent the interaction of TR with the steroid receptor coregulator 2 (SRC2), a fluorescence polarization assay was screened. This assay detects interaction of the ligand-binding domain of human TRb with a Texas Red labeled SRC2 peptide, corresponding to a 20 amino acid region of the nuclear receptor interaction domain (Arnold et al., 2006). Small molecule inhibitors that block the interaction of TR and SRC2 are detected by a decrease in fluorescence polarization.
# Arnold, L. A.; Estebanez-Perpina, E.; Togashi, M.; Shelat, A.; Ocasio, C. A.; McReynolds, A. C.; Nguyen, P.; Baxter, J. D.; Fletterick, R. J.; Webb, P.; Guy, R. K. A high-throughput screening method to identify small molecule inhibitors of thyroid hormone receptor coactivator binding. Sci STKE 2006, p 13.
# NCGC Assay Protocol Summary:
# For screening, 5 uL/well 0.6 uM TRb and 20 nM SRC2 Texas Red in protein buffer (20mM Tris hydrochloride, 100mM NaCl, 10% glycerol, 1mM EDTA, 0.01% NP-40, 1mM DTT, 1uM T3 and 5% DMSO) was dispensed into black solid 1536-well plates (Grenier) using a solenoid-based dispenser. Following transfer of 23 nL compound or DMSO vehicle by a pin tool, the plates were centrifuged 15 s at 1000 RPM and incubated 5 hr at ambient temperature. The plates were read by an Envision (Perkin Elmer) to detect fluorescence polarization of SRC2 Texas Red (555 nm excitation and 632 nm emission). Data were normalized to unbound (all components except TRb) and bound SRC2 Texas Red controls. In this assay, we provide % activity data for each concentration as well as potencies for the active compounds.
# Keywords: NIH Roadmap, MLPCN, MLI, MLSMR, qHTS, NCGC, qHTS, thyroid hormone receptor, steroid receptor coactivator, fluorescence polarization
# Potency is the fitted concentration of half-maximal effect.
# Thyroid hormone receptor beta (Homo sapiens), sequence (P10828 whole entry, looked up): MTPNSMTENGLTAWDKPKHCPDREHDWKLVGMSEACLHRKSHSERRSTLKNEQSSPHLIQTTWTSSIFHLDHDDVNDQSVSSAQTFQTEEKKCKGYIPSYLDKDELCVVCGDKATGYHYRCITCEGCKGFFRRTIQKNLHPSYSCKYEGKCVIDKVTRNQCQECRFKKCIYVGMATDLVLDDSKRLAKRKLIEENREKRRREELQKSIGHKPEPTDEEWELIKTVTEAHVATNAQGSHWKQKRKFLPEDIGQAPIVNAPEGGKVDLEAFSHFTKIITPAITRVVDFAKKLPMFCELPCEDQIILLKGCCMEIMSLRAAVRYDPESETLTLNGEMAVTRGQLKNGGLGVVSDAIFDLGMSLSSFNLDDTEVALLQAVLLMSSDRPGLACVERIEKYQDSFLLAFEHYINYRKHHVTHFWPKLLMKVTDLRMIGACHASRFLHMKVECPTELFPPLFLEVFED
Structure (SMILES),"activity change, negative = inhibition",Potency
Cc1cccc(NC(c2cccc(F)c2)c2ccc3ccc(C)nc3c2O)n1 (stereo not given),0.0507%,
Cc1nc2nc(SCC(=O)N(Cc3ccccc3)C(C)C)nn2c(C)c1Cc1ccccc1Cl,6.02%,
COc1ccc(-n2ccnc(NCCc3ccc(Cl)cc3)c2=O)cc1OC,5.85%,
CCOC(=O)c1ccc(NC(=O)c2c(NCc3cccs3)sc3c2CCCC3)cc1,2.18%,
CCNS(=O)(=O)c1cc(-c2nnc(Nc3cccc(C(F)(F)F)c3)c3ccccc23)ccc1C,8.87%,
O=C(NCc1ccc(F)cc1)c1ccc2nc(N3CCCCC3)sc2c1,3.71%,
COc1ccc(N2CCN(S(=O)(=O)CCNC(=O)C(c3ccccc3)c3ccccc3)CC2)cc1,1.78%,
Cc1cc(C)cc(Nc2ncnc3onc(-c4ccc(F)cc4)c23)c1,3.63%,
CCOC(=O)c1c(C)oc2nc(C)nc(N3CCN(c4ccc(OC)cc4)CC3)c12,4.33%,
Cc1cc(C)c(NC(=O)CN2C(=O)c3cccnc3Oc3ccc(Cl)cc32)c(C)c1,0.211%,
Cc1ccc(C2c3[nH]c4ccccc4c3CCN2C(=O)c2cccc(C)c2)cc1 (stereo not given),7.69%,
Cc1ccc(Nc2c(-c3ccc(N(C)C)cc3)nc3nc[nH]n23)cc1,2.09%,
CC(C)c1ccc(NC(=O)c2ccc(Cn3nc(N4CCN(c5ccccc5)CC4)ccc3=O)o2)cc1,0.615%,
Cc1ccc(OCCSc2nc(-c3cccs3)nc3cc(=O)[nH]n23)cc1Cl,-6%,
COc1ccc(CCNC(=O)c2ccc(CSCc3ccc(C)cc3)o2)cc1OC,-6.17%,
CC(=O)c1ccc(NC(=O)CSc2nc(-c3ccccc3F)nc3c2c(=O)n(C)c(=O)n3C)cc1,-4.48%,
CCOc1cccc(NC(=O)CSc2ncc(-c3ccc(Cl)cc3)[nH]2)c1,8.96%,
Cc1c(C)n(Cc2ccc(Cl)cc2)c2ccc(C(=O)NCCc3ccc(S(N)(=O)=O)cc3)cc12,-3.01%,
CC(C)CCCCCOC(=O)CS,3.95% [at 201 µM],
O=C(c1cnn(-c2ccc(F)cc2)c1-n1cccc1)N1CCN(c2ccc(F)cc2)CC1,-0.53%,

Structure (SMILES),"activity change, negative = inhibition",Potency
COc1ccc(-c2cn3c(n2)sc2cc(C(=O)Nc4ccccc4F)ccc23)cc1,0.784%,
CCCn1c2ccccc2c2cnn(CC(=O)NCC3CCN(Cc4ccc(C)cc4)CC3)c(=O)c21,0.484%,
CC1=C(c2ccc(C)cc2)S(=O)(=O)NC1=NCCCN1CCN(c2cc(C)ccc2C)CC1,-0.687%,
Cc1ccc(CN2CCc3nc(N4CCN(C)CC4)ncc3C2)cc1,-3.16%,
COc1ccc2c(c1)c(N1CCCC1=O)c(C(=O)Nc1ccc(OC)c(Cl)c1)n2C,3.35%,
Cc1ccc(-c2nc(SCc3ccc(Br)cc3)n3[nH]c(=O)cc3n2)cc1,-0.18%,
CSc1ccc(C2C(C(=O)Nc3ccccc3)=C(C)Nc3nc4ccccc4n32)cc1 (stereo not given),-8.79%,
Cc1ccc2onc(CC(=O)N3CCN(c4ccc(Cl)cc4)CC3)c2c1,-4.05%,
CCC(C(=O)Nc1cc(OC)ccc1OC)n1c(=O)c(C(F)(F)F)nc2ccccc21 (stereo not given),-2.12%,
CCc1cccc(NC(=O)CN(C)S(=O)(=O)c2ccc3[nH]c4c(c3c2)CCCC4)c1,-2.3%,
CCN(Cc1ccccc1)C(=O)c1cn(-c2cccc(OC)c2)c(=O)c2ccccc12,0.692%,
O=C(/C=C/c1ccccc1[N+](=O)[O-])OC1CCCCC1=O (stereo not given),0.395%,
COc1ccc(-c2noc(CSc3nc(C)cc(=O)[nH]3)n2)cc1OC,-6.31%,
COc1cccc(-n2cc(C(=O)NCc3cccc(Cl)c3)c3ccccc3c2=O)c1,5.09%,
CCOc1cc(C2C(C(=O)OC)=C(C)NC3=C2C(=O)c2ccccc23)ccc1O (stereo not given),11%,
COc1c(O)c2c(=O)cc(OC)c3c4c(OC)cc(=O)c5c(O)c(OC)c6c(c(c1C[C@@](C)(O)[C@H]6C(C)=O)c23)c54,,35.5 µM (active)
Cc1ccccc1CNC(=O)CCCn1nc(C)c2sc3ccccc3c2c1=O,-0.387%,
CCOc1ccc2oc(=O)cc(CN3CCN(C(=O)c4ccc(F)cc4)CC3)c2c1,-8.37%,
Cn1c(=O)c2c(-c3ccccc3Br)n(Cc3ccccc3)cc2n(C)c1=O,-1.69%,
COc1ccc(-c2cccc(NS(=O)(=O)c3cc(C)c(OC)c(C)c3C)c2)nn1,-3.96%,

Structure (SMILES),"activity change, negative = inhibition",Potency
CCN(CC)c1ccc(NC(=O)CN2CCN(CC(=O)Nc3ccc(Cl)cc3)CC2)cc1,0.686%,
CCOC(=O)C1CCCN(C(=O)Cn2ncc3c(C)n(Cc4ccc(F)cc4)c(C)c3c2=O)C1 (stereo not given),-3.95%,
O=C(NC1CC(=O)N(c2ccc(F)cc2)C1)c1ccc(S(=O)(=O)N2CCCC2)cc1 (stereo not given),-0.489%,
COc1ccc2cc(CNc3ccc(OC)c(OC)c3)c(=O)n(CC(=O)Nc3ccccc3F)c2c1,-2.35%,
O=C(Nc1c(C(=O)N2CCN(c3ccc(F)cc3)CC2)oc2ccccc12)c1ccco1,5.17%,
CC1CCCCC1NC(=O)/C(C#N)=C/C=C/c1ccccc1[N+](=O)[O-] (stereo not given),,39.8 µM (active)
O=C(/C=C/c1ccccc1[N+](=O)[O-])NCC1CCCO1 (stereo not given),1.44%,
Cc1cc(C)cc(NC(=O)c2cnc3sc(N4CCCC4)nn3c2=O)c1,4.33%,
CCn1cc(C(=O)N2CCN(c3cc(C)ccc3C)CC2)c(=O)c2cc(S(=O)(=O)N(C)C3CCCCC3)ccc21,1.74%,
COc1ccc(-c2cn3nc(N4CCC(C(=O)Nc5cccc(C)c5C)CC4)sc3n2)cc1,2.88%,
Cc1cccc(N2CCN(C(=O)CCn3c(=O)c4cccn4c4cccnc43)CC2C)c1 (stereo not given),4.81%,
COc1ccc(-c2nc(C)c(CCNC(=O)c3ccc(C(F)(F)F)cc3)s2)cc1OC,0.0329%,
CCOc1ccc(S(=O)(=O)Nc2ccc3oc4c(c3c2)CC(C)CC4)cc1 (stereo not given),6.9%,
COc1ccccc1-c1noc(CSc2nnc(-c3ccccc3)n2-c2ccc(C)c(C)c2)n1,10.2%,
CCN(CC)c1ccc(NS(=O)(=O)c2cc(-c3cc(C)no3)ccc2C)c(C)c1,7.58%,
COc1ccccc1N1CCN(C(=O)C2CCN(S(=O)(=O)c3c(C)noc3/C=C/c3ccc(C)cc3)CC2)CC1,7.45%,
COc1ccc(N2CCN(c3cc(C)nc4nncn34)CC2)cc1,2.01%,
O=C(C1CCCN(S(=O)(=O)c2cccc3nonc23)C1)N1CCN(c2ccccc2F)CC1 (stereo not given),-9.58%,
Cc1ccc(CNC(=O)c2c(O)nc3c(C)cccn3c2=O)cc1,-2.5%,
CCc1ccc(C(=O)CC2(O)C(=O)N(CCc3ccccc3)c3ccc(Br)cc32)cc1 (stereo not given),5.72%,
